# Sampled rows, rich in hits. Any-hit rate of the full collection: about 22%.
# CYP2C9 inhib – inhibitors of human CYP2C9. inhibition, % at 5 µM. P11712. CYP2C9 Supersomes, luciferin-H conversion, luminescence. hit rate 20% among 96,000;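 active means blocking of liver enzyme CYP2C9 beyond about 50% at 5 µM, limit read from the data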
# Target sequence (P11712 whole entry, looked up): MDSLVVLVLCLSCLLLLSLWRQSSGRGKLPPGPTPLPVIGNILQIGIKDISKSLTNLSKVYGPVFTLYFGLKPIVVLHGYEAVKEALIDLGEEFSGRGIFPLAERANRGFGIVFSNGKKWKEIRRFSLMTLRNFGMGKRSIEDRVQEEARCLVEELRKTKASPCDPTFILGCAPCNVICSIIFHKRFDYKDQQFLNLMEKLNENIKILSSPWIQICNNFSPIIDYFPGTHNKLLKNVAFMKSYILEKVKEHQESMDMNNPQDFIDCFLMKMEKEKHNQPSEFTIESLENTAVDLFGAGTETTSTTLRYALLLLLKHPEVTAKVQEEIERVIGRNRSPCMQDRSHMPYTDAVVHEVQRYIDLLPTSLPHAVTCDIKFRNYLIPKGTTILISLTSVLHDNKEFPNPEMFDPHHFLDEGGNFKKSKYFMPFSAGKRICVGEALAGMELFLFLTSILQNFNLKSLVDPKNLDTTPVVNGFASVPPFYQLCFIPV
# CYP2C19 inhib – blocks human cytochrome P450 2C19; P33261; CYP2C19 Supersomes, luciferin-H EGE luminescence, 30 min; inhibition, % at 5 µM; hit rate 21% among 96,000; AID 778;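 active means CYP2C19 inhibition above a set limit at 5 µM in the primary screen, cut at about 50% in these data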
# CYP2C19 activ – cytochrome P450 2C19 (human) activation | activation factor at 5 µM | AID 1025 | P33261 | recombinant CYP2C19, luciferin-H EGE luminescence; stronger effect = higher value; 0 = fully inhibited enzyme, 1 = untreated enzyme | 96,000 tested, under 10 active;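 active means activation factor of at least 2 at 5 µM in the primary screen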
# CYP2C9 act – increases human cytochrome P450 2C9 activity. P11712. hit rate 1.4% among 96,000. recombinant CYP2C9, luciferin-H conversion, luminescence; stronger effect = higher value; factor 1 = untreated enzyme, 0 = blocked. activation factor at 5 µM. AID 1024;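 active means activation factor of 2 or more for CYP2C9 at a 5 µM dose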
# Measles CPE – protection of cells from measles virus; Measles virus-infected cells, CPE protection, absorbance; protection (pct of control), % at 4 µM; hit rate 1.5% among 140,000; AID 841; in the data active means protection mostly above about 24%, no sharp cut-off; inactive means mostly below about 26%
# A number is an active result; n = inactive; x = no result shown.
SMILES,CYP2C9 inhib,CYP2C19 inhib,CYP2C19 activ,CYP2C9 act,Measles CPE
CC1(C)C(=O)C2(CCCCC2)C(=O)OC1c1ccc(O)cc1 (stereo not drawn),60,77,n,n,n
Cc1ccc(NC(=S)NCc2cccs2)c(C)c1,n,73,n,n,n
CCOc1ccc2[nH]c(=O)c(CN(CCN3CCOCC3)Cc3nnnn3C(C)(C)CC)cc2c1,n,n,n,n,n
O=S(=O)(Nc1ccc(Cl)c(C(F)(F)F)c1)c1cnc[nH]1,99.2,95.7,n,n,n
O=[N+]([O-])c1ccccc1N/N=C\c1ccccc1Cl,n,64,n,n,n
COC(=O)c1cccc(N2C(=O)C(Cl)=C(N3CCOCC3)C2=O)c1,n,61,n,n,n
CC(C)OC(=O)c1c(NC(=O)CCn2nnc3ccccc32)sc2c1CCCC2,82,57,n,n,n
Cc1cc(-n2c(SCCC#N)nnc2-c2cccnc2)ccc1Cl,n,n,n,n,n
N#Cc1nc(COc2ccc(Cl)cc2)oc1N1CCCCCC1,97,89,n,n,n
O=C(c1ccc(Br)cc1)c1cc([N+](=O)[O-])ccc1N1CCCCC1,61,65,n,n,n
CCC(=O)c1ccc(N2CCCC2)c(F)c1,x,x,x,x,n
COc1ccc2[nH]cc(C(=O)CN3CCCCC3C)c2c1 (stereo not drawn),n,n,n,n,n
CC1CCc2cc(F)ccc2N1C(=O)CN1C(=O)c2ccccc2C1=O (stereo not drawn),n,n,n,n,n
Cn1c(CNC(=O)c2ccc(Cl)c(Cl)c2)nnc1SCC(=O)Nc1sc2c(c1C#N)CCCC2,n,n,n,n,n
COc1ccc(C2c3c(ccc4ccccc34)Oc3ncn4nc(Cc5ccccc5)nc4c32)cc1OC (stereo not drawn),x,x,x,x,n
CCc1ccc(NC(=O)C(C)OC(=O)c2cccc(S(=O)(=O)N3CCc4ccccc4C3)c2)cc1 (stereo not drawn),x,x,x,x,n
CCc1ccc(NC(=O)CCNS(=O)(=O)c2cccc3nonc23)cc1,55,n,n,n,n
COc1ccc(CC(=O)Nc2c3c(nn2-c2cccc(C)c2C)CS(=O)C3)cc1OC (stereo not drawn),n,79,n,n,n
N#Cc1cc2sc3nnc(-c4ccncc4)n3c2cc1C#N,65,92,n,n,n
CC(C(=O)NCc1cccnc1)N1C(=O)c2ccccc2C1=O (stereo not drawn),x,x,x,x,n
CC(NC(=O)NC1CCCCC1)C(c1cccs1)N1CCOCC1 (stereo not drawn),x,x,x,x,n
COc1ccc(CC(=O)N(Cc2cc3cc(OC)ccc3[nH]c2=O)C(C)C)cc1,n,n,n,n,n
Cc1ccc(OCC(=O)N2CCOCC2)cc1C,x,x,x,x,n
COC(=O)Nc1nnc(-c2ccncc2)s1,n,n,n,n,n
Cc1cc(C)n2nc[n+](C)c2n1,n,n,n,n,n
SMILES,CYP2C9 inhib,CYP2C19 inhib,CYP2C19 activ,CYP2C9 act,Measles CPE
CC1CCC/C(=N\NC(=O)COc2ccccc2Cl)C1 (stereo not drawn),x,x,x,x,n
COc1ccc(/C=C/C(=O)NC(C)C)cc1Br,n,n,n,n,n
CCCC(=O)C1=C(O)C(C(=O)OC)C(C)(C)CC1=Nc1ccc(N)cc1 (stereo not drawn),n,52,n,n,n
O=C(c1cccc(OC(F)F)c1)N1CCN(c2ncccn2)CC1,68,n,n,n,n
COc1ccc(-n2c(/C=C(\C)O)nc(=O)c3c(C)cc(C)nc32)cc1,n,n,n,n,n
Cc1ccccc1C(=O)Nc1nc2n(n1)C(c1ccccc1)CC(=O)N2 (stereo not drawn),n,n,n,n,n
Cc1cc(C)n2nc(SCC(=O)c3ccc[nH]3)nc2n1,54.6,n,n,n,n
O=C(CSc1nnc(CNC(=O)C23CC4CC(CC(C4)C2)C3)n1-c1ccc(F)cc1)Nc1ccccc1,x,x,x,x,n
CCOc1cc2[nH]c(=S)n(CCC(=O)NCc3ccc(OC)cc3)c(=O)c2cc1OCC,73,n,n,n,n
COCC(=O)N1CCN(c2ccc([N+](=O)[O-])cc2)CC1,n,n,n,n,n
CCC1CCCCN1CCCNC(=O)c1cn(CC(C)C)c(=O)c2cc(OC)c(OC)cc12 (stereo not drawn),n,n,n,n,n
CCOC(=O)C1=C(c2ccccc2)OC(N)=C(C#N)C1C(C)C (stereo not drawn),n,n,n,n,n
Clc1ccc(NC2(c3nnnn3C3CCCCC3)CCCCC2)cc1,n,n,n,n,50.1
N#Cc1ccsc1NC(=O)CN1CCCCCC1,n,50,n,n,n
CCc1cc(=O)oc2cc(C)cc(O)c12,n,n,n,2.7,n
CCn1ncc(/C=N\NC(=O)c2ccc3c(c2)c(C)c(C)n3Cc2ccccc2)c1C,93,73,n,n,n
CCCCC(=O)Nc1c(C)cc(C)cc1Cl,n,n,n,n,n
OC(C#CCN1CCCCC1)c1ccccc1 (stereo not drawn),n,n,n,n,n
Cc1ccc(C)c(NC(=O)/C(C#N)=C/c2ccc(Sc3nncn3C)c([N+](=O)[O-])c2)c1,x,x,x,x,n
O=C1C(=O)c2c(C(=O)c3ccccc3)coc2-c2ccccc21,95,82,n,n,n
N#Cc1nc(COc2ccccc2)oc1N1CCN(c2cccc(Cl)c2)CC1,80,n,n,n,n
CC1=CC(C)C2(CO)COC(c3cccnc3)C1C2C (stereo not drawn),x,x,x,x,n
O=C(c1cccc(S(=O)(=O)N2CCCC2)c1)N1CCN(c2ncccn2)CC1,x,x,x,x,n
Cc1cc(NC(=O)c2cc(C)on2)n(-c2ccccc2)n1,x,x,x,x,n
CCOC(=O)c1nnn(-c2nonc2N)c1CSc1ccccc1,n,n,n,n,n
SMILES,CYP2C9 inhib,CYP2C19 inhib,CYP2C19 activ,CYP2C9 act,Measles CPE
Cc1cccc(CSC2=NCCN2C(=O)c2ccc(Br)o2)c1,n,73,n,n,n
Cc1c(-c2ccccc2)[n+](=O)c2c(n1[O-])CCCCC2,x,x,x,x,n
CCOC(=O)N1CCN(c2ccc(C(=O)c3ccccc3)cc2F)CC1,87,76,n,n,n
Cc1ccc(NC(=O)C2(NC(=O)c3ccccn3)CCCCC2)cc1Br,x,x,x,x,n
O=C(NCc1cccs1)c1ccccc1C(=O)NCc1cccs1,n,n,n,n,n
CCn1c(O)c(C=NCCN2CCOCC2)sc1=S,n,n,n,n,n
Cc1cc(C(=O)OCC(=O)N2CC(C)CC(C)C2)c(C)o1 (stereo not drawn),n,55,n,n,n
CC(C)(C)N1C(=O)Cc2c1nc(N)c1c(N)nc(N3CCCCC3CO)c(C#N)c21 (stereo not drawn),75.1,n,n,n,n
CCOC(=O)Cc1csc(NC(=O)CSc2ncnc3c2cnn3-c2ccccc2Cl)n1,90,70,n,n,n
O=Nc1c(O)n(Cc2cccc(Cl)c2)c2ccccc12,74.3,55.9,n,n,n
COc1ccc(-c2oc(NC(C)=O)c(C#N)c2-c2ccc(OC)cc2)cc1,72,57,n,n,n
O=C(CSC1=Nc2ccccc2C2=NC(CC(=O)NC3CCCCC3)C(=O)N12)NCc1ccco1 (stereo not drawn),n,n,n,n,n
CCOc1ccc(S(=O)(=O)Nc2cccc(OC)c2)cc1,56,69,n,n,n
Cc1ccccc1N(Cc1ccccc1F)S(C)(=O)=O,70,95,n,n,n

# Source: PubChem
